Measured values reported in ChEMBL document CHEMBL1157539, “Thousands of chemical starting points for antimalarial lead identification” (Nature, 2010).
Residues, ends and D or L forms follow the SMILES beside them. *: point of attachment. Boc = CC(C)(C)OC(=O)*

Tests used:
Assay type in all cases: functional
[1] = tested on: Plasmodium falciparum; experiment: GSK_TCMDC: Inhibition of Plasmodium falciparum 3D7 in whole red blood cells, using parasite LDH activity as an index of growth. Test compounds present at 2uM
[2] = tested on: Plasmodium falciparum; experiment: GSK_TCMDC: Inhibition of Plasmodium falciparum Dd2 in whole red blood cells, using parasite LDH activity as an index of growth. Test compounds present at 2uM
[3] = tested on: HepG2; experiment: GSK_TCMDC: Percent inhibition of human HepG2 cell line. Test compounds present at 10uM.

Row | SMILES | Inhibition [1] | Inhibition [2] | Inhibition [3]
1 | COc1ccc2nc(N)nc(C)c2c1 | 90% | 1% | 5%
2 | N#Cc1ccc(N2CCN(Cc3cccc(-c4ccc(-c5nc6ccccc6[nH]5)cc4)c3)CC2)nc1.O=C(O)C(F)(F)F | 89% | 40% | 45%
3 | Cc1csc(-c2nc(NCc3cccnc3)ncc2-c2ccsc2)n1 | 87% | 74% | 0%
4 | Cl.c1ccc(-c2cc(NCCCCNc3cc(-c4ccccc4)nc4ccccc34)c3ccccc3n2)cc1 | 100% | 97% | 70%
5 | COC(=O)CC[C@H](NC(=O)[C@H](C)NC(=O)OC(C)(C)C)C(=O)OC (Boc-Ala-Glu(OMe)-OMe) | 95% | 0% | 12%
6 | C=CCOC(=O)N1CCC(CNCc2ccc(-c3ccc(-c4nc5cc(C(F)(F)F)ccc5[nH]4)cc3)cc2)C1.O=C(O)C(F)(F)F (stereo not given) | 100% | 98% | 44%
7 | Cl.O=C(c1ccc(Cl)c(Cl)c1)N1CCc2c([nH]c3ccccc23)C1CN1CCCC1 (stereo not given) | 94% | 16% | 83%
8 | O=C(c1cccc(-c2noc(C(F)(F)F)n2)c1)N1CCN(C(=O)c2ccc3cc[nH]c3c2)CC1 | 94% | 85% | 15%
9 | FC(F)(F)c1ccc2[nH]c(-c3ccc(-c4cccc(CN5CCCCC5)c4)cc3)nc2c1.O=C(O)C(F)(F)F | 100% | 99% | 22%
10 | CCOC(=O)c1nc(-c2cc(Cl)nc(Cl)c2)[nH]c1NC(=S)NCCCN1CCOCC1 | 89% | 71% | 13%
11 | COc1ccc2nccc([C@@H](O)CN3CCC(NCc4cc5ccccc5nn4)CC3)c2c1.O=C(O)C(=O)O | 94% | 16% | 5%
12 | COc1ccc(C2C(C(=O)Nc3cc(Cl)c(OC)cc3OC)c3ccccc3C(=O)N2C)cc1 (stereo not given) | 100% | 98% | 14%
13 | COc1ccc(C(=O)Nc2ccc3oc(-c4ccc(C(F)(F)F)cc4)cc3c2)cc1CCCN(C)C | 98% | 27% | 98%
14 | C=CC[C@H](NC(=O)c1ccc(NS(=O)(=O)c2ccc3nc(N)[nH]c(=O)c3c2)cc1)C(=O)OCCCC | 97% | 2% | 61%
15 | Cc1c(CNCCCNc2nc3ccccc3[nH]2)[nH]c2cc(Cl)cc(Cl)c12 | 100% | 0% | 59%
16 | Cc1c(F)cc(C(=O)NC2CC2)cc1-c1ccc2c(cnn2S(=O)(=O)c2ccc(F)c(F)c2)c1 | 91% | 76% | 49%
17 | N#Cc1ccccc1N1CCN(C2CCC(NC(=O)c3n[nH]c4cc(C(F)(F)F)ccc34)CC2)CC1 (stereo not given) | 84% | 34% | 15%
18 | Cc1cc(OCCCN2CCC(NS(=O)(=O)c3ccc(C(F)(F)F)cc3)CC2)c2ccccc2n1 | 95% | 24% | 12%
19 | COc1ccc(-c2cc(C(=O)N3CCc4ccccc43)c3ccccc3n2)cc1OC | 85% | 48% | 5%
20 | CCC(CC)N1CCN(CC(=O)Nc2ccc([N+](=O)[O-])cc2C(=O)Nc2cccc(OC)c2)CC1 | 100% | 35% | 35%

Row | SMILES | Inhibition [1] | Inhibition [2] | Inhibition [3]
21 | COc1ccc(NC(=O)Nc2ccc(C)c(-c3ccc(C(=O)Nc4ccncc4)cc3)c2)cc1 | 99% | 50% | 39%
22 | O=C(Nc1ccc(Cl)cc1)Nc1nc2cc([N+](=O)[O-])ccc2[nH]1 | 100% | 6% | 0%
23 | COc1cc(F)c2ncc(Cl)c(CCN3CCC(NCc4ccc5c(n4)NC(=O)CO5)CC3)c2c1.Cl | 89% | 19% | 20%
24 | COc1ccc2ncc(F)c(CCN3CC[C@@H](CNCc4cc(C)c5c(c4)OCCO5)C3)c2n1.Cl | 98% | 44% | 22%
25 | CN1CCN(CCCCCNc2c3ccccc3nc3ccccc23)CC1.Cl | 99% | 0% | 57%
26 | CC(C)c1ccc(CN2CCC(NC(=O)c3ccc(-c4ccccc4F)s3)CC2)cc1.O=C(O)C(F)(F)F | 81% | 13% | 46%
27 | Cl.c1ccc2c(C3CCN(CCCCOc4ccc5c(c4)CCN(C4CCC4)CC5)CC3)c[nH]c2c1 | 100% | 100% | 80%
28 | O=C(CSc1nc(-c2ccccc2Cl)ns1)Nc1cccc(F)c1 | 93% | 81% | 0%
29 | COc1ccc(Cl)cc1C(=O)Nc1ccc(-c2nc3ccccc3[nH]2)cc1 | 92% | 39% | 42%
30 | COc1cc2ncnc(Nc3ccc(Br)c(Cl)c3)c2cc1OC.Cl | 100% | 15% | 22%
31 | O=C(Nc1ccc(Cn2ncc(N3CCCNCC3)c(Cl)c2=O)cc1)Nc1cccc(SC(F)(F)F)c1.O=C(O)C(F)(F)F | 92% | 33% | 12%
32 | c1ccc2cc3c(Nc4ccc(N5CCCCCC5)cc4)ccnc3cc2c1 | 94% | 76% | 10%
33 | Cc1cccc2nc(-c3ccc(-c4ccc(CNCc5ccccc5)cc4)cc3)[nH]c12.O=C(O)C(F)(F)F | 99% | 90% | 5%
34 | Cl.Nc1nc(N)c2c(ccc3c2ccn3CCCC2CCCNC2)n1 (stereo not given) | 98% | 55% | 67%
35 | COc1ccc(CC2(c3ccc(F)cc3)N=C(N)N(CCCc3ccc(F)c(F)c3)C2=O)cc1.O=C(O)C(F)(F)F (stereo not given) | 98% | 98% | 42%
36 | c1ccc(-c2n[nH]cc2Nc2ccnc3ccccc23)nc1 | 100% | 98% | 36%
37 | Cc1cccc2nc(-c3ccc(-c4ccc(CNCCCNS(C)(=O)=O)cc4)s3)[nH]c12.O=C(O)C(F)(F)F | 99% | 4% | 13%
38 | CN(Cc1cccc(C#N)c1)C1CCN(c2cc(NC(=O)c3cccc(F)c3)ccn2)CC1.O=C(O)C(F)(F)F | 98% | 15% | 0%
39 | O=C(Nc1cccc(-c2nn3ncccc3c2-c2ccnc(Nc3cccc(C(F)(F)F)c3)n2)c1)c1c(F)cccc1F | 97% | 68% | 49%
40 | COc1ccc(Cn2ccc3c4c(N)nc(N)nc4ccc32)cc1 | 100% | 93% | 90%

Row | SMILES | Inhibition [1] | Inhibition [2] | Inhibition [3]
41 | CCCCN(C)CC#Cc1ccc2[nH]c(C)c(Cl)c(=O)c2c1 | 98% | 97% | 0%
42 | COc1ccc2c(Nc3ccc(N4CCN(C)CC4)cc3)cc(C)nc2c1 | 100% | 9% | 23%
43 | CCOc1cc(C(=O)NC2CCN(Cc3ccccc3)CC2)ccc1-c1nc2cc(Cl)c(Cl)cc2[nH]1 | 100% | 99% | 24%
44 | COc1cccc(-c2cnc(N)c(-c3nc4ccc(C(F)(F)F)cc4[nH]3)c2)c1.Cl | 99% | 30% | 5%
45 | CCCCCn1c(Sc2ccc(C#N)c([N+](=O)[O-])c2)nnc1-c1ccc(OC)cc1 | 88% | 44% | 8%
46 | Cc1cc(N[C@@H](Cc2ccccc2)C(=O)NCCOc2ccccc2)nc(NCCOc2ccccc2)n1.O=C(O)C(F)(F)F | 98% | 24% | 0%
47 | Nc1nc2c(ncn2COC(COCc2ccccc2)COCc2ccccc2)c(=O)[nH]1.Nc1nc2ncn(COC(COCc3ccccc3)COCc3ccccc3)c2c(=O)[nH]1 | 86% | 57% | 18%
48 | O=C(O)C(F)(F)F.Oc1ccc(CN2Cc3ccccc3OC3(CCN(Cc4c[nH]c5cnccc45)CC3)C2)cc1 | 100% | 3% | 17%
49 | CS(=O)(=O)O.CSc1ccc2ccccc2c1CNCCCCCCNCc1c(SC)ccc2ccccc12 | 99% | 74% | 83%
50 | COC(=O)c1c(C#N)c(OC)cc(O)c1CSC[C@H](Nc1nc(-c2ccc([N+](=O)[O-])cc2)cs1)C(=O)NCCN1CCCCC1 | 85% | 88% | 5%
51 | CC(=O)Nc1nc(C(=O)Nc2cccc(-c3ccc(-c4nc5ccccc5[nH]4)cc3)c2)cs1 | 100% | 60% | 88%
52 | Cc1cccc2nc(-c3cccc(-c4cccc(NC(=O)COc5ccccc5C(N)=O)c4)c3)[nH]c12 | 100% | 88% | 22%
53 | CCCCCCN1CCCN(Cc2cccc(C(=O)Nc3ccc(C(C)(C)C)cc3)c2)CC1.O=C(O)C(F)(F)F | 93% | 23% | 41%
54 | COc1ccc2nccc([C@@H](O)CN3CCC(NCc4cc5cc(C)ccc5s4)CC3)c2c1.O=C(O)C(=O)O | 92% | 74% | 13%
55 | CN(C)CCCc1cc(NC(=O)Nc2cccc(Cl)c2Cl)ccc1I.Cl | 100% | 45% | 12%
56 | NC1CCCN(Cc2ccc(-c3ccc(-c4nc5cc(F)ccc5[nH]4)s3)cc2)C1.O=C(O)C(F)(F)F (stereo not given) | 100% | 98% | 40%
57 | O=C(/C=C/c1ccc(Cl)c(Cl)c1)N1CCC(CCN2CCC(c3nc4cc(O)ccc4[nH]3)CC2)CC1 | 100% | 60% | 42%
58 | CCC(CO)NCC(O)Cn1c2ccc(Br)cc2c2cc(Br)ccc21 (stereo not given) | 100% | 87% | 18%
59 | CCCCCCn1c(Sc2ccc(C#N)c([N+](=O)[O-])c2)nnc1-c1ccccc1 | 97% | 41% | 23%
60 | Cc1cccc2nc(-c3ccc(-c4cccc(NC(=O)c5cnccc5C(F)(F)F)c4)cc3)[nH]c12 | 84% | 13% | 25%
